High-throughput results as filed in PubChem BioAssay.
Sampled rows, rich in hits. Any-hit rate of the full collection: about 8.1%.
KB-3-1 tox = kills parental KB-3-1 adenocarcinoma cells. KB-3-1 viability, CellTiter-Glo ATP luminescence, 72 h. AID 1347075. Potency, µM (highest dose often 46.1 µM), most hits filed as cytotoxic. 400,000 tested, 1.4% active; note: % is set by controls: 0 for no effect and ±100 for the full control effect; nearly all actives have a fitted effect of over 60% in size
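Cytotoxicity in the drug-sensitive parental line KB-3-1 was scored as loss of CellTiter-Glo luminescence following 72 h incubation with compound. Values come from curve fitting of normalized concentration-response data.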
MCF10A rerep = DNA re-replication induction in MCF 10a cells. MCF 10A DNA re-replication, Hoechst nuclear intensity, 48 h. Potency, µM (top dose mostly 46.1 µM), for the others: at the top dose activity, positive = re-replication, most hits filed as activators. 350,000 tested, 2.9% active; note: % of control where 0% means no effect; nearly all actives have a fitted effect of over 50% in size
SW480 rereplic = inducers of DNA re-replication in SW480 colon cancer cells; 340,000 tested, 1.8% active; AID 624297; Potency, µM (top dose mostly 46.1 µM), for inactives: at the top dose re-replication activation, hits mostly activators; SW480 DNA re-replication, Hoechst DNA content imaging, 48 h; note: % of control where 0% means no effect; nearly all actives have a fitted effect of over 55% in size
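SW480 cells exposed to compounds for 48 hr at 37 C, 5% CO2, then Hoechst-stained 40 min. Nuclear DNA content imaged by fluorescence scanning (405 nm excitation, 500-530 nm emission); re-replication scored as increased high-intensity nuclei.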
ELG1 DNA repair = ELG1-dependent DNA repair inhibition. HEK293T ELG1-luciferase reporter, luminescence, 16 h; DNA damage induced by 5-fluorouridine. 330,000 tested, 2.3% active. Potency, µM (titrated, usually from 46.1 µM), inactives show at the top dose activity change, negative = inhibition, usual class: inhibitors. AID 504467; note: % is set by controls: 0 for no effect and ±100 for the full control effect; nearly all actives have a fitted effect of over 55% in size
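HEK293T cells expressing luciferase-tagged ELG1 (2,000/well) received 5-Fluorouridine plus compound or DMSO for 16 hr at 37 °C. Luciferase was read by ONE-Glo luminescence after 30 min at room temperature.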
KB-V1 MDR tox = KB-V1 MDR subline cytotoxicity. KB-V1 MDR cells viability, CellTiter-Glo, 72 h. AID 1347076. 400,000 tested, 3.4% active. Potency, µM (doses to about 46.1 µM), hits mostly cytotoxic; note: % is set by controls: 0 for no effect and ±100 for the full control effect; nearly all actives have a fitted effect of over 60% in size
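Compound-treated KB-V1 multidrug-resistant cells, 72 h, 37 degrees C; viability by CellTiter-Glo. Fitted qHTS curves give the values.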
Active calls of the source: *; i = inactive; ? = inconclusive; . = not tested or not shown. Calls come from the whole dose curve; as a rule, active = well fitted curve in the direction sought with a large enough effect; inconclusive = small, poorly fitted or top-dose-only effect, or another doubt; inactive = no such curve, though single readings can be large; an effect the other way counts as inactive or inconclusive. Potency is the fitted concentration of half-maximal effect.

SMILES | KB-3-1 tox | MCF10A rerep | SW480 rereplic | ELG1 DNA repair | KB-V1 MDR tox
Cc1ccc([N+](=O)[O-])cc1N=Nc1c(-c2ccc([N+](=O)[O-])cc2)[nH]n(C(N)=S)c1=O | i | 3% | 8% | ? | ?
O=C(N/N=C/c1cccs1)c1cncc(Br)c1 | i | 18% | 3% | -17% | i
COc1ccc(S(=O)(=O)N2CCN(Cc3nc4ccc(C)cc4o3)CC2)cc1 | i | . | . | . | i
CC(C)c1ccccc1NC(=S)NCCCn1ccnc1 | i | 0.73µM* | -52% | 14% | i
Cc1cc(C)n2c(SCC(=O)Nc3cccc(S(N)(=O)=O)c3)nnc2n1 | i | 3% | 4% | 13% | i
Nc1cc2c(cc1Cl)-c1ccccc1C2=NO | i | ? | 5% | . | i
COCc1c(C(=O)N2CCN(Cc3nc4ccccc4s3)CC2)oc2ccccc12 | i | 15% | 2% | 2% | 23µM*
CCCCOc1ncnc2c1[nH]c1ccc(C)cc12 | ? | -2% | -1% | ? | 7.3µM*
COc1cc2c(cc1OC)C(C)N(C(=O)c1ccc(Br)o1)CC2 (configuration not stated) | 21µM* | 17% | 20% | ? | 13µM*
CS(=O)(=O)N(CC(=O)Nc1ccc(S(=O)(=O)N2CCOCC2)cc1)c1cccc(F)c1 | i | ? | 23µM* | -9% | i
CCOC(=O)CC(=O)Nc1ncnc2c1C(c1ccccc1)c1c(ccc3ccccc13)O2 (configuration not stated) | i | -18% | 1% | ? | i
Cc1cc(C(=O)N/N=C2\CC(=O)CC(C)(C)C2)c(C)n1-c1ccc(F)cc1 | i | 8% | 3% | -2% | ?
CCC(CO)NC(=O)C(=O)Nc1c2c(nn1-c1ccc(F)cc1)CSC2 (configuration not stated) | i | . | . | . | i
COC(=O)c1ccccc1Oc1cc(C(F)(F)F)nc(-c2ccccn2)n1 | i | 18% | -5% | . | i
CN(CC(=O)Nc1ccc(F)cc1)C(=O)c1ccc2ccccc2n1 | i | 0% | 5.2µM* | -9% | i
CC(=O)c1ccc(OCCCC(=O)Nc2cccc(S(=O)(=O)N(C)C)c2)cc1 | ? | 2% | -1% | -15% | 13µM*
O=C(NCC(c1cccs1)N1CCOCC1)c1ccccc1NS(=O)(=O)c1ccc(Cl)cc1 (configuration not stated) | ? | ? | 0% | ? | 12µM*
COc1ccccc1NC(=O)c1sc2nc(-c3ccco3)ccc2c1N | i | 15µM* | 29% | ? | i
CCOC(=O)c1cc2c(C)n(-c3ccc(OCC)cc3)c(C)c2ccc1=O | ? | 25% | 3% | -19% | 2.6µM*
CC(C)NC(=O)Nc1ccc2c(c1)C(=O)N([C@H](C)CO)C[C@H](C)[C@@H](CN(C)Cc1ccc3c(c1)OCO3)OCCCC[C@@H](C)O2 | i | . | . | . | i
O=C(Cn1c2c(sc1=O)C1c3ccccc3OCC1CS2)Nc1ccc(Cl)c(Cl)c1 (configuration not stated) | 16µM* | 28% | 4% | 0% | i
CN1CCc2c(sc3c2C(=O)NC(c2cn(Cc4ccccc4)c4ccccc24)N3)C1 (configuration not stated) | 9.2µM* | ? | ? | ? | 15µM*
Cc1cc(-c2ccc(C(C)C)c(S(=O)(=O)N3CCC(C)CC3)c2)on1 | 21µM* | -3% | -1% | ? | i
CC(=O)Nc1ccc(NC(=O)CCc2c(C)noc2C)cc1 | i | 2% | -48% | 4% | i
CCOC(=O)c1ccc(NC(=O)CCc2nc(-c3ccccc3)no2)cc1 | i | ? | 0% | 26µM* | ?
SMILES | KB-3-1 tox | MCF10A rerep | SW480 rereplic | ELG1 DNA repair | KB-V1 MDR tox
O=C1C(c2cc(=O)c3ccccc3[nH]2)=C(O)c2ccccc21 | i | ? | 0% | ? | i
COc1ccc(C(=O)N=c2sc3c(C)ccc(OC)c3n2C)cc1 | 9.2µM* | 8% | 11% | ? | 5.8µM*
CCOc1ccccc1N1CC(O)=C(c2nc3ccccc3s2)C1=N | 9.2µM* | 3% | -1% | 16µM* | ?
COc1ccc(CNC(=O)C[C@@H]2C[C@H]3c4cc(NC(=O)C5CCC5)ccc4O[C@H]3[C@@H](CO)O2)cc1 | i | . | . | . | i
O=C(Nc1nnc(C(F)(F)F)s1)c1ccc(Br)s1 | 4.6µM* | 19% | 2% | ? | 2.9µM*
COc1ccc(C(=O)Nc2cccc(C(=O)NCc3ccccc3)c2)cc1 | i | 13% | 9% | -10% | ?
